Source: PubChem BioAssay (National Center for Advancing Translational Sciences (NCATS))
Compounds with a hit are over-represented: about 2.9% of the library has one in this group of screens.
GLP1R inv ag: qHTS of GLP-1 Receptor Inverse Agonists (Inhibition Mode); Glucagon-like peptide 1 receptor (Homo sapiens), P43220; HEK293 GLP-1R CRE-luciferase, luminescence, 24 h; GLP-1R form is constitutively active; Potency, µM (titrated, usually from 38.3 µM), most hits filed as inhibitors; 410,000 compounds, 1.6% hits; AID 624417, 2012; further: nearly all actives have a fitted effect of over 55% in size
Target sequence (P43220 whole entry, looked up): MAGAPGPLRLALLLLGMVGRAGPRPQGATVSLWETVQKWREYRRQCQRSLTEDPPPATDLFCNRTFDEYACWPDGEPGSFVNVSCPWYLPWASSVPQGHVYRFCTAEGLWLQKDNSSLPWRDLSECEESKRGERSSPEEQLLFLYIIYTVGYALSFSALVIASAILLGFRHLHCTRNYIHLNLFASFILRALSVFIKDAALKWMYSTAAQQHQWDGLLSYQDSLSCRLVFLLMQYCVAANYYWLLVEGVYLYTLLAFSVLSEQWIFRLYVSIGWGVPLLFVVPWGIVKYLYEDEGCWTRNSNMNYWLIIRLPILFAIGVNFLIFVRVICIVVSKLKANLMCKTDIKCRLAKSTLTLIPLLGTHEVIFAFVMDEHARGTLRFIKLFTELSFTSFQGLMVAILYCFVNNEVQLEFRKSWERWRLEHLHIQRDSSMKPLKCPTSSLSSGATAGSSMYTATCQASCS
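Cells are plated, allowed 12 hours at 37 deg C, then treated with compounds for 24 hr before luciferase detection reagent is added and luminescence is read after 12 min at room temperature. The HEK293 line carries constitutively active GLP-1R with a cAMP-responsive reporter.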
GLP1R ag: qHTS of GLP-1 Receptor Agonists. 380,000 compounds, 0.007% hits. HEK293 GLP-1R CRE-luciferase, luminescence, 4-6 h; cells express a hypersensitive GLP-1R form. Potency, µM (highest dose often 45.6 µM), most hits filed as activators. Glucagon-like peptide 1 receptor (Homo sapiens), P43220. AID 624172, 2012
p53 reactivator: qHTS assay for re-activators of p53 using a Luc reporter | 320,000 compounds, 0.063% hits | Potency, µM (highest dose often 92.2 µM), usual class: activators | H1299 p53-A138V BP100-luciferase reporter, luminescence, 24 h; further: nearly all actives have a fitted effect of over 45% in size
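H1299 (p53-null), stable ts p53-A138V + BP100-Luc; 1000 cells/well, Opti-MEM/10% FBS; cpd 4 pt, 1:5; 24 h, 37 deg C, 5% CO2; detection reagent 10 min RT; luminescence.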
LDHA inh: qHTS assay for inhibitors of human lactate dehydrogenase. L-lactate dehydrogenase A chain (Homo sapiens), P00338. purified LDHA, NADH/diaphorase-resazurin fluorescence; active compounds read low. activity change, % (values are at about 110 or 230 µM). 480,000 compounds, 0.15% hits. AID 1347041, 2019; in the data active means activity change below about -30%; inconclusive means mostly about -25% to -30%
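Human LDH5 at 2 nM final in Tris HCl pH 7.4 with 0.06 mM NADH and 0.2 mM pyruvate, reacted 5 minutes at room temperature. Remaining NADH coupled via diaphorase/resazurin; resorufin fluorescence read at 0 and 20 minutes, normalized to enzyme-free and DMSO wells.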
HEK293 tox: qHTS of GLP-1 Receptor Inverse Agonists: Cytotox Screen; Potency, µM (highest dose often 38.3 µM), hits mostly inhibitors; HEK293 cAMP-luciferase reporter cells, luminescence, 24 h; 410,000 compounds, 0.13% hits;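 further: loss of luciferase light is scored as toxicity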
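Here, cytotoxicity is scored as loss of luminescence. The MLSMR collection was tested on cells seeded in medium containing 10% Nu serum, with a 24 hr compound exposure preceded by 12 hours of culture.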
ClpP mod: qHTS Assay for Activators of ClpP | AID 651965, 2013 | purified B. subtilis ClpP, FRET peptide cleavage, 20 min | ATP-dependent Clp protease proteolytic subunit (Bacillus subtilis (strain 168)), P80244 | 340,000 compounds, 1.9% hits | Potency, µM (titrated, usually from 57.5 µM); active means well fitted falling curve with a large enough effect; inconclusive means small, poorly fitted or top-dose-only effect; inactive means no such curve, though single readings can be large or run the other way; further: the source files actives as falling curves though it sought activators and does not explain the sign; nearly all actives have a fitted effect of over 65% in size
Target sequence (P80244 whole entry, looked up): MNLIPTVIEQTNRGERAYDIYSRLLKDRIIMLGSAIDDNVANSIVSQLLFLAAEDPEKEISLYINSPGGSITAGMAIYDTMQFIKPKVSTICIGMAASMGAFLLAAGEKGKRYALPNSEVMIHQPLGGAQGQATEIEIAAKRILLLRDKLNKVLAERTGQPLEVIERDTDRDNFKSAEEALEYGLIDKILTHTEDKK
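FRET quenching reversal measured ClpP activation: 10 microg/mL B. subtilis ClpP at pH 8 with the FRET-FV decapeptide, read at 430 nm after 320 nm excitation. The 20-min minus 0-min signal was scaled between DMSO/no-enzyme wells and ADEP (5.8 microM final).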
Hits are given with their value; [ ] = dose if it differs, or a comment. Unless noted, the call rests on the fitted dose curve; in most records, active means well fitted curve in the direction sought with a large enough effect; inconclusive means small, poorly fitted or top-dose-only effect, or another doubt; inactive means no such curve, though single readings can be large; an effect the other way counts as inactive or inconclusive.

For O=C(Oc1cccccc1=O)c1ccccc1 the results were GLP1R inv ag 10µM, GLP1R ag inactive, p53 reactivator inactive, LDHA inh inactive, HEK293 tox inconclusive and ClpP mod inactive.
COc1ccc(/C=N/N2C(=O)CN(C(=O)c3ccccc3)C2c2ccc(OC)cc2)cc1 (configuration not stated) was read as GLP1R inv ag inactive, GLP1R ag inactive, p53 reactivator inactive, LDHA inh inactive, HEK293 tox inactive and ClpP mod inactive.
For CCCC1CC(C)(c2csc(Nc3ccc(OCC)cc3)n2)OC1=O (configuration not stated) the results were GLP1R inv ag 11µM, GLP1R ag inactive, p53 reactivator inconclusive, LDHA inh inactive, HEK293 tox inactive and ClpP mod inactive.
For CC12CCC(=O)N1C(C(=O)Nc1ccc(S(=O)(=O)N3CCCCC3)cc1)CS2 (configuration not stated) the results were GLP1R inv ag inactive, GLP1R ag inactive, p53 reactivator inactive, LDHA inh inactive, HEK293 tox inactive and ClpP mod inactive.
COC(=O)c1ccc(COc2ccc3c(C)c(C)c(=O)oc3c2C)o1 was read as GLP1R inv ag inactive, GLP1R ag inactive, p53 reactivator inactive, LDHA inh inactive, HEK293 tox inactive and ClpP mod inactive.
Screening Cc1ccccc1NC(=O)N1CCCC(c2nc(-c3ccc(F)cc3)no2)C1 (configuration not stated) returned GLP1R inv ag inactive, GLP1R ag inactive, p53 reactivator inactive, LDHA inh inactive, HEK293 tox inactive and ClpP mod inactive.
`Cc1cc(/C=N/Nc2ncnc(N)c2[N+](=O)[O-])c(C)n1-c1ccccc1` gave GLP1R inv ag 2.2µM, GLP1R ag inactive, p53 reactivator inactive, LDHA inh inactive and HEK293 tox inconclusive.
Screening CCCOc1ccc(N2C(=O)CC(SCC(N)C(=O)OCC)C2=O)cc1 (configuration not stated) returned GLP1R inv ag inactive, GLP1R ag inactive, p53 reactivator inactive, LDHA inh inactive, HEK293 tox inactive and ClpP mod inactive.
CC(C)(C)c1cc(C(=O)N/N=C/c2ccc(O)cc2)n(-c2ccccc2)n1 was read as GLP1R inv ag 2µM, GLP1R ag inactive, p53 reactivator inactive, LDHA inh inactive, HEK293 tox inactive and ClpP mod 32µM.
C=CCOC(=O)C1=C(C)NC(=O)NC1c1ccc(O)cc1 (configuration not stated) was read as GLP1R inv ag inactive, GLP1R ag inactive, LDHA inh inactive, HEK293 tox inactive and ClpP mod inactive.
Screening CCCOc1ccc(NC(=O)CC2C(=O)N(CC)C(=S)N2Cc2cccs2)cc1 (configuration not stated) returned GLP1R inv ag 10µM, GLP1R ag inactive, p53 reactivator inactive, LDHA inh inactive, HEK293 tox inactive and ClpP mod inactive.
`COc1c(O)cc2oc(-c3ccc(O)cc3)cc(=O)c2c1O` gave GLP1R inv ag inactive, GLP1R ag inactive, p53 reactivator inconclusive, LDHA inh inactive, HEK293 tox inactive and ClpP mod inactive.
For COC(=O)c1ccccc1NC(=O)N1CCN(C(=O)c2ccco2)CC1 the results were GLP1R inv ag inactive, GLP1R ag inactive, p53 reactivator inactive, LDHA inh inactive, HEK293 tox inactive and ClpP mod 22µM.
For O=C1NC2(CCOc3ccccc32)C(=O)N1CC(=O)N(Cc1ccccc1)C1CCS(=O)(=O)C1 (configuration not stated) the results were GLP1R inv ag inactive, GLP1R ag inactive, p53 reactivator inactive, LDHA inh inactive, HEK293 tox inactive and ClpP mod inactive.
Screening C/C(=N/Nc1cc(-c2ccccc2)nc(-c2ccccc2)n1)c1ccc(O)cc1 returned GLP1R inv ag inconclusive, GLP1R ag inactive, p53 reactivator inactive, LDHA inh inactive, HEK293 tox inconclusive and ClpP mod inactive.
Cc1c(/C=N/Nc2nc3ccccc3[nH]2)c2ccccc2n1C was read as GLP1R inv ag inconclusive, GLP1R ag inactive, p53 reactivator inactive, LDHA inh inactive, HEK293 tox inconclusive and ClpP mod inactive.
For C[C@@H]1CC=C[C@H]2[C@H]1C(=O)N(Cc1ccccc1)[C@H]2c1cccc([N+](=O)[O-])c1 the results were GLP1R inv ag 7.1µM, GLP1R ag inactive, p53 reactivator inactive, LDHA inh inactive, HEK293 tox inactive and ClpP mod inactive.
Screening CC(C)C(=O)NC(Nc1cccc2cccnc12)C(Cl)(Cl)Cl (configuration not stated) returned GLP1R inv ag inconclusive, GLP1R ag inactive, p53 reactivator inactive, LDHA inh inactive, HEK293 tox inactive and ClpP mod inactive.
For CCc1ccc(C(C)NC(=O)C2(C)CC2(Br)Br)cc1 (configuration not stated) the results were GLP1R inv ag 10µM, GLP1R ag inactive, p53 reactivator inactive, LDHA inh inactive, HEK293 tox inactive and ClpP mod inactive.
Screening O=C(COC(=O)c1ccccc1F)NNC(=O)c1ccccc1 returned GLP1R inv ag inactive, GLP1R ag inactive, p53 reactivator inactive, LDHA inh inactive, HEK293 tox inactive and ClpP mod inactive.
Screening CN(c1ccccc1)S(=O)(=O)c1cccc(NC(=O)c2ccc(=O)[nH]n2)c1 returned GLP1R inv ag inactive, GLP1R ag inactive, p53 reactivator inactive, LDHA inh inactive, HEK293 tox inactive and ClpP mod 25µM.
Screening C[C@@H](OC(=O)c1[nH]cnc1C(=O)N1CCc2ccccc2C1)c1ccccc1 returned GLP1R inv ag inactive, GLP1R ag inactive, p53 reactivator inactive, LDHA inh inactive, HEK293 tox inactive and ClpP mod inactive.
Screening Cc1ccc2nc(-c3ccc(NC(=S)NC4CC(C)(C)NC(C)(C)C4)cc3)sc2c1 returned GLP1R inv ag 5µM, GLP1R ag inactive, p53 reactivator inconclusive, LDHA inh inactive and HEK293 tox inconclusive.
CC(C)NC(=S)N/N=C/C1=CCC2CC1C2(C)C (configuration not stated) was read as GLP1R inv ag 8.9µM, GLP1R ag inactive, p53 reactivator inactive, LDHA inh inactive, HEK293 tox inconclusive and ClpP mod inactive.
For CC(NC(=O)Nc1cc(Cl)ccc1Cl)c1c(-n2cccc2)sc2c1CCCC2 (configuration not stated) the results were GLP1R inv ag 3.55µM, LDHA inh inactive, HEK293 tox inactive and ClpP mod inactive.
`O=C(N/N=C(\c1ccccc1)c1ccccn1)c1ccccc1Cl` gave GLP1R inv ag inconclusive, GLP1R ag inactive, p53 reactivator inconclusive, LDHA inh inactive, HEK293 tox inconclusive and ClpP mod 8.91µM.
For O=C(NCc1ccccc1Cl)c1ccc(S(=O)(=O)Nc2cccc(C(F)(F)F)c2)cc1 the results were GLP1R inv ag inconclusive, GLP1R ag inactive, p53 reactivator inactive, LDHA inh inactive, HEK293 tox inactive and ClpP mod 20µM.
